SENP8 block-1: SENP8 protease inhibitors, primary screen, biochemical, luminescence; Sentrin-specific protease 8 (Homo sapiens), Q96LD8; purified SENP8, Z-RLRGG-aminoluciferin cleavage; inhibition, % at 10 µM; actives 1.2% (n = 330,000); AID 2540, 2010; in the data active = inhibition above about 50%
HSP90 refold inh: HSP90 inhibitors, primary screen, cell lysate, luminescence; Heat shock protein HSP 90 (rabbit reticulocyte lysate; luciferase refolding); Rabbit reticulocyte lysate, luciferase refolding luminescence, 3 h; inhibition, % at 5.6 µM; actives 0.91% (n = 290,000); AID 1789, 2009;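 active = inhibition above the screen-wide mean plus 3 SD, computed separately per campaign, cut at about 16% in these data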;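 note: 0% = DMSO wells and 100% = 60 µM geldanamycin wells; inhibitors lower the luminescence because luciferase stays unfolded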
SENP8 block-2: human SENP8 protease inhibitors, primary screen, biochemical, fluorescence, Nedd8 protein substrate, uHTS; recombinant SENP8; actives 0.64% (n = 360,000); inhibition, % at 20 µM; AID 602440, 2012; Sentrin-specific protease 8 (Homo sapiens), Q96LD8; in the data active = inhibition mostly above about 40%, no sharp cut-off; inactive = mostly below about 27%
SENP6 block: SENP6 protease inhibitors, primary screen, biochemical, luminescence, uHTS; Sentrin-specific protease 6 (Homo sapiens), Q9GZR1; Recombinant SENP6 catalytic domain, aminoluciferin luminescence; actives 1.8% (n = 330,000); inhibition, % at 10 µM;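 active = inhibition above about 50% at the single tested dose, limit read from the data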;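 note: plate controls were DMSO wells with enzyme for no effect and DMSO wells lacking enzyme for full effect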
Target sequence (Q9GZR1 628-1112 limits assumed): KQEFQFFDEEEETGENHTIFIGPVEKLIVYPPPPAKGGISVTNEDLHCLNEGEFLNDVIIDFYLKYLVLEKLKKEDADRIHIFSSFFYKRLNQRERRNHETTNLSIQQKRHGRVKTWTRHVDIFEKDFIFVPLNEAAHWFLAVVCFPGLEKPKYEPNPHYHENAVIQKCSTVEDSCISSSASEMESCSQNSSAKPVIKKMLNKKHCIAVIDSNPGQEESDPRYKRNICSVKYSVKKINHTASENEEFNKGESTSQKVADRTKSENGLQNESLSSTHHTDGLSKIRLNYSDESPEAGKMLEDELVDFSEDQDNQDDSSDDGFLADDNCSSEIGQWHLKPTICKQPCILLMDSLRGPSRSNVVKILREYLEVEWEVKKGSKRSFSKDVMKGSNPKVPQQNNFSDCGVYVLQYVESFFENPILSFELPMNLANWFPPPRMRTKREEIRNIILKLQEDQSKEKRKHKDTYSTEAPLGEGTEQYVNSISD
SENP7 inh: SENP7 protease inhibitors, primary screen, biochemical, luminescence, uHTS | recombinant SENP7, Z-RLRGG-aminoluciferin luminescence, 40 min | actives 1.5% (n = 330,000) | inhibition, % at 5 µM | Sentrin-specific protease 7 (Homo sapiens), Q9BQF6;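 active = inhibition above about 50% at the single test dose, limit read from the data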;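 note: plate controls were DMSO with enzyme for no effect and no enzyme buffer wells for full effect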
SENP8 conf: SENP8 protease inhibitors, retest, confirmation, biochemical, luminescence, single concentration. shares compounds with SENP7 inh. Recombinant SENP8, Z-RLRGG-aminoluciferin luminescence, 60 min. actives 40% (n = 6,200). inhibition, % at 12.5 µM. AID 488912, 2010;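 active = mean inhibition across replicates above about 50%, limit read from the data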
SENP6 conf: SENP6 protease inhibitors, confirmation, biochemical, luminescence, single concentration; shares compounds with SENP7 inh; recombinant SENP6, Z-RLRGG-aminoluciferin luminescence; inhibition, % at 12.5 µM; actives 58% (n = 6,200)
SENP7 conf: SENP7 protease inhibitors, retest, confirmation, biochemical, luminescence, single concentration; inhibition, % at 12.5 µM; recombinant SENP7, Z-RLRGG-aminoluciferin luminescence, 40 min; actives 69% (n = 6,200); shares compounds with SENP7 inh
Casp3 select: caspase-3 protease inhibitors, confirmation, selectivity assay for SENP inhibitor project, biochemical, single concentration; actives 60% (n = 6,200); inhibition, % at 12.5 µM; AID 488918, 2010; shares compounds with SENP7 inh; purified caspase-3, Z-DEVD-aminoluciferin luminescence, 60 min;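 active = mean inhibition above about 50%, limit read from the data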;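 note: plate controls were enzyme with DMSO for no effect and wells without caspase-3 for full effect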
SENP luc ctr: counter-screen for SENP inhibitors: luminescence interference; shares compounds with SENP7 inh; Pre-incubated SENP8/Z-RLRGG-aminoluciferin, luciferase luminescence interference; inhibition, % at 12.5 µM; actives 39% (n = 6,200); AID 488919;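 active = mean inhibition above about 50% when retested at one dose, limit read from the data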;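 note: plate controls were DMSO wells with completed reaction for no effect and substrate without enzyme for full effect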
The depositor's hits bear a star; x = no result shown. Only some compounds are listed: those with a hit (about 2.8% of all), similar ones and a draw of the others.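 Rule for the calls, unless noted: active = mean inhibition above about 50% in the one-dose retest (limit read from the data); inactive = the rest.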

SMILES | SENP8 block-1 | HSP90 refold inh | SENP8 block-2 | SENP6 block | SENP7 inh | SENP8 conf | SENP6 conf | SENP7 conf | Casp3 select | SENP luc ctr
Cc1ccc(-n2nc3ccc(NC(=O)c4ccco4)cc3n2)cc1 | -4 | -4 | -498 | 1 | -2 | x | x | x | x | x
COc1ccc(Cn2c(N)c(C#N)c3nc4ccccc4nc32)cc1 | -4 | 7 | -269 | 22 | -3 | x | x | x | x | x
CCCn1c(/C=C/c2ccccc2)nc2ccccc21 | 62* | 1 | -305 | 72* | 70* | 86* | 84* | 95* | 75* | 81*
Cc1cc(C(=O)Nc2ccccn2)no1 | 3 | -2 | 18 | 13 | 13 | x | x | x | x | x
C/C(=N/N=C/c1ccccc1O)c1ccccc1O | 55* | -1 | 17 | 60* | 86* | 19 | 30 | 30 | 26 | 10
CCN(CC)c1ncnc2sc3c(c12)CCC3 | -1 | 0 | 10 | -6 | 0 | x | x | x | x | x
Cc1nn(-c2ccccc2)c(Cl)c1/C=N/Nc1nc2ccccc2n1C | 54* | -4 | 5 | 43 | 65* | -8 | 49 | 93* | 68* | 36
COc1cccc(/C=C2\SC(=S)N(CCCC(=O)Nc3ccc(C(=O)O)cc3)C2=O)c1 | 84* | -3 | 9 | 84* | 81* | 67* | 76* | 62* | 58* | 15
COc1ccc(C(=O)O/N=C(/C)c2cccs2)cc1 | 97* | -4 | 22 | 98* | 99* | 12 | 101* | 104* | 99* | 99*
CCN(C(=O)Nc1cccc(Cl)c1)c1ccccc1 | -4 | 2 | 9 | 12 | -5 | x | x | x | x | x
Cc1nonc1C(=O)N/N=C/c1ccc(O)cc1O | -7 | 0 | -26 | 97* | 100* | 98* | 98* | 102* | 98* | 97*
O=C(c1cc([N+](=O)[O-])ccc1N1CCN(S(=O)(=O)c2ccc(Cl)c(Cl)c2)CC1)N1CCOCC1 | -5 | -2 | 6 | -2 | 4 | x | x | x | x | x
Cc1ccc(NC2=Nc3ccccc3CC2)cc1 | 43 | 16 | 12 | 52* | 37 | 64* | 61* | 88* | 84* | 42
CCOc1cccc(-c2nc3cc(C)ccc3o2)c1 | 40 | -2 | 14 | 79* | 46 | 24 | 49 | 83* | 45 | 36
COc1ccc(-n2c3nc4ccccc4nc3c3c(=N)oc(C)nc32)cc1 | 63* | -7 | -285 | 90* | 75* | 4 | 40 | 19 | -2 | -4
CCC(C)[C@H](NC(=O)Nc1ccc2c(c1)OCCO2)C(=O)OC (stereo partly specified) | 2 | -3 | 18 | -17 | 6 | x | x | x | x | x
COC(=O)c1sc2nc3c(cc2c1N)CCCC3 | 57* | 1 | -404 | 20 | 75* | 5 | 72* | 91* | 76* | 51*
CCN1CCN(Cc2ccc(NC(=O)c3ccc(C)c(NC(=O)c4ccno4)c3)cc2C(F)(F)F)CC1 | -12 | x | 8 | -5 | 15 | x | x | x | x | x
C/C(=N\NC(=O)c1ccc2ccccc2c1)c1cccs1 | 70* | 8 | -4 | 84* | 83* | 54* | 53* | 93* | 84* | 10
Cc1ccc2c(c1)c(N=Nc1cccc(C(=O)O)c1)c(O)n2C | -12 | 0 | 30 | -14 | 1 | x | x | x | x | x
CC1CN(C(=S)Nc2ccc(SC(F)F)cc2)CC(C)O1 (stereo unspecified) | 2 | -2 | 9 | 5 | 8 | x | x | x | x | x
Cc1ccc(NC(=O)C(=O)NNC(=O)c2cccs2)cc1 | 55* | -1 | 1 | 57* | 41 | -23 | 36 | 79* | 83* | 17
CC(C)(C)NC(=S)Nc1ccc(Br)cc1 | -1 | 1 | 9 | -12 | -4 | x | x | x | x | x
CCOc1ccc(-c2nc(-c3ccccc3C)no2)cc1 | 95* | -2 | x | 93* | 99* | 70* | 56* | 32 | 78* | 25
CCOc1ccc2nc(SCC(=O)c3ccccc3)sc2c1 | -15 | 4 | 2 | -11 | 2 | x | x | x | x | x
SMILES | SENP8 block-1 | HSP90 refold inh | SENP8 block-2 | SENP6 block | SENP7 inh | SENP8 conf | SENP6 conf | SENP7 conf | Casp3 select | SENP luc ctr
O=C1CC(c2ccccc2Oc2cccc(Cl)c2)C(n2cncn2)C(=O)C1C1NCCc2ccccc21 (stereo unspecified) | 9 | -1 | 28 | 17 | 2 | x | x | x | x | x
O=C(Nc1ccc(Br)c(Cl)c1)c1ccco1 | 46 | -1 | 17 | 84* | 70* | 61* | 58* | 84* | 41 | 69*
O=[N+]([O-])c1ccc(N=Nc2ccc(O)cc2O)cc1 | 96* | -1 | 5 | 97* | 98* | 100* | 101* | 104* | 99* | 99*
CCOC(=O)c1c(O)c2c([nH]c1=O)CCCC2 | 1 | 3 | 7 | 0 | 3 | x | x | x | x | x
O=C(c1ccccc1)c1cnc(-c2ccc(Cl)cc2)s1 | 22 | 3 | 31 | 80* | 97* | 14 | 19 | 7 | 25 | 7
Clc1ccc(CN=C2Nc3ccccc3CS2)cc1 | 44 | 1 | 11 | 69* | 60* | 66* | 68* | 87* | 48 | 80*
CSc1cccc(NC(=O)c2cnn3ccccc23)c1 | 49 | 1 | -18 | 76* | 71* | 72* | 70* | 91* | 65* | 72*
Cc1snc2sc(C(=O)c3ccc(Br)cc3)c(N)c12 | 6 | -4 | 25 | -15 | -7 | x | x | x | x | x
CC(=O)Cc1nsc(NC(=O)c2ccc(-c3ccccc3Cl)o2)n1 | 57* | 4 | -91 | 31 | 45 | 83* | 79* | 92* | 66* | 66*
Cc1ccsc1/C=N/n1cnnc1 | -8 | -6 | 11 | -36 | -3 | x | x | x | x | x
Cc1ccc(-c2nc(Nc3ccccc3)n[nH]2)cc1 | 14 | -2 | -114 | 51* | 51* | 16 | 35 | 73* | 22 | 25
NC1=Nc2cccc3cccc1c23 | 11 | 3 | -351 | 66* | 2 | 1 | 23 | 9 | 3 | 2
